# The campaign covered roughly 5,500 compounds. About 2,000 (36%) were called active. About 18% were inconclusive and are not listed. This is one part of the list. Unmarked numbers belong to inactive results. Cut-off read from the data, not from the text of the source: active = normalized growth mostly below about 0.91 (no sharp cut-off); inconclusive = no clear call, values can overlap the other calls; inactive = mostly above about 0.92.
# Test: chemical genetic growth profiling, strain panel (AID 1159580);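 note: tested at 20 µM; growth read once vehicle control cultures reached saturation at 30 °C; 1 = growth at the plate median or of vehicle wells; lower values mean less growth of the strain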
# Settings: growth OD
structure (smiles),measurement,setting,value
CCOP(=S)(OCC)SCSP(=S)(OCC)OCC,normalized growth,"S. cerevisiae deletion strains, locus YAL013W, strain DEP1, hits give low values",0.993
same,normalized growth,"S. cerevisiae deletion strains, locus YBR021W, strain FUR4, hits give low values",1
same,normalized growth,"S. cerevisiae deletion strains, locus YBR229C, strain ROT2, hits give low values",0.961
same,normalized growth,"S. cerevisiae deletion strains, locus YCL029C, strain bik1, hits give low values",0.978
same,normalized growth,"S. cerevisiae deletion strains, locus YDL035C, strain GPR1, hits give low values",0.956
same,normalized growth,"S. cerevisiae deletion strains, locus YDL074C, strain BRE1, hits give low values",0.89
same,normalized growth,"S. cerevisiae deletion strains, locus YDL101C, strain DUN1, hits give low values",0.97
same,normalized growth,"S. cerevisiae deletion strains, locus YDL134C, strain PPH21, hits give low values",0.986
same,normalized growth,"S. cerevisiae deletion strains, locus YDL185W, strain tfp1, hits give low values",0.957
same,normalized growth,"S. cerevisiae deletion strains, locus YDL192W, strain arf1, hits give low values",0.979
same,normalized growth,"S. cerevisiae deletion strains, locus YDR101C, strain arx1, hits give low values",0.989
same,normalized growth,"S. cerevisiae deletion strains, locus YDR150W, strain NUM1, hits give low values",0.984
same,normalized growth,"S. cerevisiae deletion strains, locus YDR162C, strain NBP2, hits give low values",0.806 (active)
same,normalized growth,"S. cerevisiae deletion strains, locus YDR318W, strain mcm21, hits give low values",0.981
same,normalized growth,"S. cerevisiae deletion strains, locus YDR388W, hits give low values",0.994
same,normalized growth,"S. cerevisiae deletion strains, locus YDR502C, strain sam2, hits give low values",0.99
same,normalized growth,"S. cerevisiae deletion strains, locus YEL061C, strain CIN8, hits give low values",0.995
same,normalized growth,"S. cerevisiae deletion strains, locus YER110C, hits give low values",0.987
same,normalized growth,"S. cerevisiae deletion strains, locus YER155C, strain BEM2, hits give low values",1.01
same,normalized growth,"S. cerevisiae deletion strains, locus YER167W, strain BCK2, hits give low values",0.972
same,normalized growth,"S. cerevisiae deletion strains, locus YGL078C, strain dbp3, hits give low values",0.984
same,normalized growth,"S. cerevisiae deletion strains, locus YGL086W, strain mad1, hits give low values",1
same,normalized growth,"S. cerevisiae deletion strains, locus YGL248W, strain PDE1, hits give low values",0.946
same,normalized growth,"S. cerevisiae deletion strains, locus YGR078C, strain PAC10, hits give low values",0.969
same,normalized growth,"S. cerevisiae deletion strains, locus YGR135W, strain pre9, hits give low values",0.981
same,normalized growth,"S. cerevisiae deletion strains, locus YGR229C, strain SMI1, hits give low values",0.908
same,normalized growth,"S. cerevisiae deletion strains, locus YGR252W, strain gcn5, hits give low values",0.954
same,normalized growth,"S. cerevisiae deletion strains, locus YHR030C, strain SLT2, hits give low values",1.01
same,normalized growth,"S. cerevisiae deletion strains, locus YHR079C, strain IRE1 (second series), hits give low values",0.989
same,normalized growth,"S. cerevisiae deletion strains, locus YHR094C, strain hxt1, hits give low values",0.999
same,normalized growth,"S. cerevisiae deletion strains, locus YHR129C, strain ARP1, hits give low values",0.969
same,normalized growth,"S. cerevisiae deletion strains, locus YHR200W, strain rpn10, hits give low values",0.995
same,normalized growth,"S. cerevisiae deletion strains, locus YIL066C, strain RNR3, hits give low values",0.94
same,normalized growth,"S. cerevisiae deletion strains, locus YIL073C, strain SPO22, hits give low values",0.907
same,normalized growth,"S. cerevisiae deletion strains, locus YIL125W, strain kgd1, hits give low values",0.981
same,normalized growth,"S. cerevisiae deletion strains, locus YIR030C, strain dcg1, hits give low values",0.984
same,normalized growth,"S. cerevisiae deletion strains, locus YJL095W, strain BCK1, hits give low values",0.964
same,normalized growth,"S. cerevisiae deletion strains, locus YJL134W, strain LCB3, hits give low values",0.988
same,normalized growth,"S. cerevisiae deletion strains, locus YJL168C, strain set2, hits give low values",0.984
same,normalized growth,"S. cerevisiae deletion strains, locus YJL187C, strain SWE1 (second series), hits give low values",0.984
same,normalized growth,"S. cerevisiae deletion strains, locus YJR043C, strain POL32, hits give low values",0.984
same,normalized growth,"S. cerevisiae deletion strains, locus YJR075W, strain HOC1, hits give low values",0.928
same,normalized growth,"S. cerevisiae deletion strains, locus YKL009W, strain mrt4, hits give low values",0.946
same,normalized growth,"S. cerevisiae deletion strains, locus YKL068W, hits give low values",0.993
same,normalized growth,"S. cerevisiae deletion strains, locus YKL085W, strain MDH1 (second series), hits give low values",0.984
same,normalized growth,"S. cerevisiae deletion strains, locus YKL085W, strain MDH1, hits give low values",0.984
same,normalized growth,"S. cerevisiae deletion strains, locus YKL190W, strain CNB1, hits give low values",1
same,normalized growth,"S. cerevisiae deletion strains, locus YKR001C, strain vps1, hits give low values",0.978
same,normalized growth,"S. cerevisiae deletion strains, locus YLR039C, strain RIC1, hits give low values",0.868
same,normalized growth,"S. cerevisiae deletion strains, locus YLR058C, strain SHM2, hits give low values",0.982
same,normalized growth,"S. cerevisiae deletion strains, locus YLR102C, strain apc9, hits give low values",0.983
same,normalized growth,"S. cerevisiae deletion strains, locus YLR262C, strain YPT6, hits give low values",0.829
same,normalized growth,"S. cerevisiae deletion strains, locus YLR268W, strain sec22, hits give low values",0.981
same,normalized growth,"S. cerevisiae deletion strains, locus YLR330W, strain CHS5, hits give low values",0.992
same,normalized growth,"S. cerevisiae deletion strains, locus YLR342W, strain FKS1 (second series), hits give low values",0.996
same,normalized growth,"S. cerevisiae deletion strains, locus YLR371W, strain rom2, hits give low values",0.985
same,normalized growth,"S. cerevisiae deletion strains, locus YLR418C, strain cdc73, hits give low values",0.932
same,normalized growth,"S. cerevisiae deletion strains, locus YML016C, strain PPZ1, hits give low values",0.988
same,normalized growth,"S. cerevisiae deletion strains, locus YML032C, strain rad52, hits give low values",0.989
same,normalized growth,"S. cerevisiae deletion strains, locus YML124C, strain tub3, hits give low values",0.996
same,normalized growth,"S. cerevisiae deletion strains, locus YMR078C, strain ctf18, hits give low values",0.997
same,normalized growth,"S. cerevisiae deletion strains, locus YMR223W, strain ubp8, hits give low values",0.98
same,normalized growth,"S. cerevisiae deletion strains, locus YMR263W, strain SAP30, hits give low values",0.981
same,normalized growth,"S. cerevisiae deletion strains, locus YMR307W, strain GAS1, hits give low values",0.954
same,normalized growth,"S. cerevisiae deletion strains, locus YNL067W, strain RPL9B, hits give low values",0.971
same,normalized growth,"S. cerevisiae deletion strains, locus YNL128W, strain TEP1, hits give low values",0.918
same,normalized growth,"S. cerevisiae deletion strains, locus YNL153C, strain GIM3, hits give low values",0.987
same,normalized growth,"S. cerevisiae deletion strains, locus YNL233W, strain BNI4, hits give low values",0.982
same,normalized growth,"S. cerevisiae deletion strains, locus YNL250W, strain rad50, hits give low values",0.982
same,normalized growth,"S. cerevisiae deletion strains, locus YNL271C, strain bni1, hits give low values",0.991
same,normalized growth,"S. cerevisiae deletion strains, locus YNL298W, strain CLA4, hits give low values",0.979
same,normalized growth,"S. cerevisiae deletion strains, locus YNL307C, strain MCK1, hits give low values",0.987
same,normalized growth,"S. cerevisiae deletion strains, locus YNL322C, strain KRE1, hits give low values",0.981
same,normalized growth,"S. cerevisiae deletion strains, locus YNR052C, strain pop2, hits give low values",0.986
same,normalized growth,"S. cerevisiae deletion strains, locus YOL006C, strain TOP1, hits give low values",0.788
same,normalized growth,"S. cerevisiae deletion strains, locus YOL012C, strain htz1",1.08
same,normalized growth,"S. cerevisiae deletion strains, locus YOL147C, strain pex11, hits give low values",1.01
same,normalized growth,"S. cerevisiae deletion strains, locus YOR061W, strain CKA2, hits give low values",0.964
same,normalized growth,"S. cerevisiae deletion strains, locus YOR069W, strain VPS5, hits give low values",0.995
same,normalized growth,"S. cerevisiae deletion strains, locus YOR136W, strain idh2, hits give low values",0.988
same,normalized growth,"S. cerevisiae deletion strains, locus YOR144C, strain elg1, hits give low values",0.989
same,normalized growth,"S. cerevisiae deletion strains, locus YOR184W, strain ser1, hits give low values",0.968
same,normalized growth,"S. cerevisiae deletion strains, locus YOR316C, strain cot1, hits give low values",0.969
same,normalized growth,"S. cerevisiae deletion strains, locus YPL055C, strain LGE1, hits give low values",0.914
same,normalized growth,"S. cerevisiae deletion strains, locus YPL241C, strain CIN2, hits give low values",0.989
same,normalized growth,"S. cerevisiae deletion strains, locus YPR119W, strain clb2, hits give low values",0.993
same,normalized growth,"S. cerevisiae deletion strains, locus YPR141C, strain kar3, hits give low values",0.949
same,normalized growth,"S. cerevisiae deletion strains, locus YPR163C, strain tif3, hits give low values",0.994
same,normalized growth,"S. cerevisiae deletion strains, locus YPR167C, strain met16, hits give low values",0.979
same,normalized growth,"S. cerevisiae deletion strains, strain wtn01, hits give low values",0.981
same,normalized growth,"S. cerevisiae strains, strain wild type, hits give low values",0.982

# — PubChem BioAssay AID1159580 (chemical genetic matrix, 2015)
